A selection: hits, their analogues and other compounds. The true share with any hit is near 3.4%.
GPR151 ag – activates the human receptor GPR151; Q8TDV0; AID 1508602; PathHunter beta-arrestin GPR151 cells, luminescence; 650,000 compounds, 1% hits; activation, % at 11.2 µM; in the data active = activation above about 4.9%
Target sequence (Q8TDV0 whole entry, looked up): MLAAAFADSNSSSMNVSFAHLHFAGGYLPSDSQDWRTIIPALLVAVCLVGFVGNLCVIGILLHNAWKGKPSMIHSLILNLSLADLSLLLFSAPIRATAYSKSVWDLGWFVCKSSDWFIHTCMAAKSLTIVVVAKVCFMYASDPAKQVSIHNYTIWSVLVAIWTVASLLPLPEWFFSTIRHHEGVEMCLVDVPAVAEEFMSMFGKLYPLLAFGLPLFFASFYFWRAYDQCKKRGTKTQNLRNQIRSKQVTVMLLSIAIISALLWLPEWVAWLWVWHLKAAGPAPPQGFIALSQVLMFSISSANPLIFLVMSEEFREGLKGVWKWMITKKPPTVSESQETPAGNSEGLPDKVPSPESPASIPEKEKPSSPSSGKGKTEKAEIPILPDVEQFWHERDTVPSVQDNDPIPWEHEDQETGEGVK
TEAD-YAP block – TEAD-YAP interaction inhibition | HEK-TIYL cells, TEAD-Gal4/YAP UAS-luciferase luminescence | inhibition, % at 9.12 µM | 640,000 compounds, 1.4% hits | AID 1259422; in the data active = inhibition above about 32%
MITF inh – inhibitors of human MITF; O75030; 650,000 compounds, 0.91% hits; AlphaScreen MITF homodimerization, bead proximity signal; inhibition, % at 2.6 µM; AID 1259374; in the data active = inhibition above about 50%
FBW7 act – human FBW7 E3 ligase activation, primary screen; Q969H0; AlphaScreen FBW7–phospho-cyclin E peptide binding, activator screen; normalized activity (activation), % at 26.1 µM; 650,000 compounds, 0.13% hits; AID 1259310; in the data active = normalized activity above about 1.9%;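 also: purified mutant Fbw7 with reduced substrate affinity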
Large screens that a line does not name were inactive; ! = repeats disagree.

CSc1ccccc1N=CC1=C(O)CC(c2ccccc2)CC1=O (stereo not given)	none
COC(=O)c1ccccc1NC(=O)CN1C(=O)c2ccc([N+](=O)[O-])cc2C1=O	none
Cc1c(CCNS(=O)(=O)c2ccc(F)cc2)sc2nc(-c3ccc(F)cc3)nn12	TEAD-YAP block 37
COc1ccc(-c2noc(NCc3ccccc3)n2)cc1OC	none
COc1cc(C(=O)N2N=C(C)CC2(O)C(F)(F)F)ccc1O (stereo not given)	none
COc1cc(Nc2nc(Nc3nc4ccccc4n3C)nc3c2ncn3-c2ccccc2)cc(OC)c1OC	TEAD-YAP block 42
COc1cc(C(=O)N/N=C/c2cccc(OC(=O)N3CCOCC3)c2)cc(OC)c1OC	TEAD-YAP block 58
CC(=O)c1cccc(-c2ccc(/C=C3\C(=O)NC(=O)C(C#N)=C3C)o2)c1	none
CC1=CC2=NC(=O)/C(=C\c3ccc(OCc4ccc5c(c4)OCO5)c(Cl)c3)C(=N)N2O1	TEAD-YAP block 59.1
CCOc1cccc(/C=N/NC(=O)c2[nH]nc(-c3ccccc3)c2C)c1O	TEAD-YAP block 48
CCCCNC(=O)CSc1nc2ccccc2c2nc(CCc3c[nH]c4ccccc34)nn12	none
CN1CC[C@@H](Oc2cc(C(=O)Nc3ccc4[nH]ncc4c3)ccn2)C1	TEAD-YAP block 52
CCCCc1nc2ccccc2c(C(=O)O)c1C	none
COc1cc(Nc2nc(NCCc3ccc(O)cc3)c3[nH]cnc3n2)cc(OC)c1OC	TEAD-YAP block 46
COc1ccc(C(=O)C2CCN(S(=O)(=O)c3ccc(F)cc3)CC2)cc1	TEAD-YAP block 42
COc1ccc(CN2CCN3C(=O)[C@H](CO)NC(=O)[C@H]3C2)cc1	none
COc1ccc2ccccc2c1C(=O)/C=C/c1cccnc1	TEAD-YAP block 85
CN1C(=O)C2ON(c3ccc(Cl)cc3)C(c3ccccc3)C2C1=O (stereo not given)	none
CCN(CC)c1cc(-c2ccccc2F)nc(-c2ccccn2)n1	TEAD-YAP block 50
CCOC(=O)c1ccc(NC(=O)CC2C(=O)N(c3ccc(Cl)cc3)C(=S)N2CCCN2CCN(CC)CC2)cc1 (stereo not given)	none
COc1cccc(-n2c(SCC(=O)Nc3ccc(C)cc3)nc3n[nH]c(C)c3c2=N)c1	none
COc1cc2c(cc1OC)C(c1cccs1)N(C(=O)c1cccnc1)CC2 (stereo not given)	TEAD-YAP block 46
CC(C)(C)c1ccc(Oc2c(C(F)(F)F)oc3cc(OC(=O)c4cccs4)ccc3c2=O)cc1	TEAD-YAP block 94
CCNC(=O)N1CCCC(c2nnc(-c3ccccc3F)s2)C1 (stereo not given)	TEAD-YAP block 38
O=C(Nc1ccc2nc3n(c(=O)c2c1)CCCCC3)c1c(F)ccc([N+](=O)[O-])c1F	TEAD-YAP block 36
O=C(Nc1ccc(S(=O)(=O)N2CCCCC2)cc1)c1cc(F)c(F)c(F)c1F	none
Cc1ccoc1C(=O)NCC1Cc2cc(-c3ccc(S(C)(=O)=O)cc3)ccc2O1 (stereo not given)	TEAD-YAP block 39
COc1cccc(-c2cnc(NCc3cccc(C)c3)n2C)c1	none
Cc1cc(C)c2cc(C)c3nn(CCN(C)C)c(=O)n3c2c1	TEAD-YAP block 41
N#CC1=C(N)C(C#N)(C#N)[C@@H](c2ccc(F)cc2)[C@@H]2CCCC=C12	none
COc1ccc(/C=C2/SC(=Nc3ccc(O)cc3)NC2=O)c(OC)c1OC	none
COc1ccc(-c2cc(O)cc(O)c2)cc1	TEAD-YAP block 34
CCCNc1ccnc2c(-c3ccsc3)cnn12	TEAD-YAP block 54
COC(=O)C12CC3C(C1C(C)=NN2C(C)=O)C3(C)C (stereo not given)	none
COc1ccc(CCNC(=O)c2sc3nc(C)nc(N4CCC(C)CC4)c3c2C)cc1OC	none
C[C@@H]1O[C@@H](OC[C@H]2O[C@@H](Oc3c(-c4ccc(O)c(O)c4)oc4cc(O)cc(O)c4c3=O)[C@H](O)[C@@H](O)[C@@H]2O)[C@H](O)[C@H](O)[C@H]1O	MITF inh 83.4
O=C1CC(c2ccccc2)CC(O)=C1C=NCc1ccc2c(c1)OCO2 (stereo not given)	TEAD-YAP block 37.8
O=C(O)C1C2CC=CC2c2cc(Cl)cc3c2N1CC1CC=CC31 (stereo not given)	FBW7 act 2.7
Nc1nc(N2CCCCCC2)nc(N2CCN(Cc3ccccc3)CC2)c1[N+](=O)[O-]	none
COc1cccc(NC(=O)CN(C)CC(=O)Nc2ccc(-c3ccccc3)cc2)c1	none
COc1ccc(/C=C2/NC(=S)NC2=O)cc1O	TEAD-YAP block 40
COc1ccc(OCC(=O)Nc2ccc(-c3nc4ccc(C)cc4s3)cc2)cc1	TEAD-YAP block 39
CCN(CC)C(=O)c1ccc2nc(NC(=O)c3ccc([N+](=O)[O-])cc3)sc2c1	TEAD-YAP block 83.6
CCc1cccc2c(C(=O)COC(=O)c3ccc(S(C)(=O)=O)c([N+](=O)[O-])c3)c[nH]c12	none
Cc1c(O)ccc(/C=N/Nc2ncccc2[N+](=O)[O-])c1O	TEAD-YAP block 71
COc1ccc(CCNc2cc(-c3ccccc3)ncn2)cc1	FBW7 act 1.9
Cc1cccc(N2CCN(C(=O)c3cc(N4C(=O)C5C6CCC(C6)C5C4=O)ccc3Cl)CC2C)c1 (stereo not given)	none
FC(F)(F)c1cccc(CNc2nc(Nc3nccc4ccccc34)nc3c2ncn3-c2ccsc2)c1	TEAD-YAP block 32
O=C(COc1ccc(Cl)cc1Br)Nc1nccs1	TEAD-YAP block 89
Cc1ccc(Cn2c(NCCO)nc3c2c(=O)n(C)c(=O)n3C)cc1	TEAD-YAP block 42.0
CCN(CC)C(=O)C1CCCN(c2cc(Nc3cc(OC)c(OC)c(OC)c3)ncn2)C1 (stereo not given)	none
CCCNC(=O)Cn1cnc2sc(C(=O)O)c(C)c2c1=O	none
Nc1c2c3c(c(O)ccc3[nH]c1=O)C(=O)c1ccccc1-2	TEAD-YAP block 37
O=C1NC(=O)N(Cc2ccco2)C(=O)/C1=C\c1ccc(-c2ccc(Br)cc2)o1	MITF inh 69.8
COc1ccc2c(c1)c1nc(N(C)C)nc3c1n2CCN3C	TEAD-YAP block 87.8
COc1cc(N2CCOCC2)ccc1Nc1ncc(Cl)c(Nc2ccccc2C(=O)NC2CC2)n1	none
CC(C)(C)C(=O)Nc1ccc2nn(-c3ccccc3)nc2c1	TEAD-YAP block 81.6
Cc1ccc(-n2c(SCC(=O)NCc3ccccc3)nc3n[nH]c(C)c3c2=N)cc1C	TEAD-YAP block 41
CCCN(CCC)S(=O)(=O)c1ccc(C(=O)NNC(=O)c2cccs2)cc1	none
Cc1sc2nc(C(C)C)n3c(=S)[nH]nc3c2c1C	TEAD-YAP block 55
COc1cc2nc(CN3CCN(c4ccccc4F)CC3)[nH]c(=O)c2cc1OC	TEAD-YAP block 48
Cc1ccccc1-n1[nH]c(C)c(C=Nc2ccc(Cl)cc2[N+](=O)[O-])c1=O	none
Nc1c(C(=O)N2CCOCC2)sc2nc3c(cc12)CCCC3	none
CC(=O)N1CCOc2cc(S(=O)(=O)N3CCCCCC3)c(C)cc21	none
Cc1ccc2ccc(C(Nc3ccccn3)c3ccc(C)c(C)c3)c(O)c2n1 (stereo not given)	none
Cn1cc(CN2CCN(Cc3nccn3C)CC2)c(-c2ccc3c(c2)OCCO3)n1	none
COc1ccc2cc3cc(C(=O)NC4CCN(Cc5ccccc5)CC4)oc3nc2c1	TEAD-YAP block 90.2
CCNc1nc(Nc2cc(OC)c(OC)c(OC)c2)c2ncn(Cc3ccc(C(F)(F)F)cc3)c2n1	TEAD-YAP block 52
O=C(COc1ccc(Br)cc1Cl)NC(=S)Nc1ccccn1	TEAD-YAP block 46
CCC(C)N1C(=O)/C(=C/c2c(NCc3ccco3)nc3ccccn3c2=O)SC1=S (stereo not given)	TEAD-YAP block 43
CCC(C)NS(=O)(=O)c1ccc(Cc2ccc(S(=O)(=O)NC(C)CC)cc2)cc1 (stereo not given)	TEAD-YAP block 34
